# Laboratory results reported in PubChem BioAssay (Tox21).
# A number with no mark means an inactive call. Inconclusive results are not listed. Where a call stands in place of a potency, no number is given. The source made the active and inactive calls. Unless noted, the call rests on the fitted dose curve; in most records, active means well fitted curve in the direction sought with a large enough effect in the repeat runs; inconclusive means weak or mixed curves; inactive means no such curve, though single readings can be large; an effect the other way counts as inactive or inconclusive.
# Assays:
# [1] = qHTS assay to identify small molecule agonists of H2AX (AID 1224845; active means well fitted activation curve with a large enough effect in the signal ratio in the repeat runs, not every such curve was filed as active; the % refers to the signal ratio)
# How it was run: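 Phospho-H2AX Ser139 measured by HTRF (ex 320 nm; em 665 and 620 nm) after 24 hr antibody incubation. Compounds, 15 concentrations, 0.76% DMSO, were applied to CHO-K1 cells for 3hr at 37C before lysis.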
# [2] = qHTS assay to identify small molecule agonists of H2AX - cell viability counter screen (AID 1224847; calls by dose curve; further: top concentration of the series differs between compounds; nearly all actives have a fitted effect of over 30% in size)
# How it was run: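 Wild-type CHO-K1 cells (10% FBS medium) were plated overnight at 37C, exposed to compounds at 15 concentrations for 3 hr at 37C (0.76% DMSO final), and viability was read as CellTiter-Glo luminescence after 30 min at room temperature.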
# [3] = qHTS assay to identify small molecule antagonists of the estrogen related receptor (ERR) signaling pathway from Tox21 library (AID 1224848); further: nearly all actives have a fitted effect of over 50% in size; further: potency means the concentration at half of the fitted maximal effect
# How it was run: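 ERR cell line, 2,000 cells/well. 6 h settle, then compound (DMSO) added; 18 h at 37 C; ONE-Glo luminescence after 30 min RT.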
# [4] = qHTS assay to identify small molecule agonists of the estrogen related receptor (ERR) signaling pathway from Tox21 library (AID 1224849; calls by dose curve; further: nearly all actives have a fitted effect of over 15% in size); conditions: ERR reporter cell line, ONE-Glo luciferase, 18 h; at 92.4 µM (top of the series) unless noted
# How it was run: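 Quantitative HTS in agonist format: NTP ERR cell line, compounds transferred in DMSO after 6 h plating, 18 h incubation at 37 C, ONE-Glo luminescence endpoint.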
# [5] = qHTS RealTime-Glo MT Cell Viability Assay in HepG2 cells - 24 hour (AID 1224867); further: nearly all actives have a fitted effect of over 50% in size
# How it was run: (§1)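 Compound treatment began 5 h after plating HepG2 cells (600/well) with NanoLuc luciferase and prosubstrate. Plates stayed at 37 C for 40 h; luminescence was captured at six time points, 0 h through 40 h.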
# [6] = qHTS RealTime-Glo MT Cell Viability Assay in HEK293 cells - 32 hour (AID 1224868); further: nearly all actives have a fitted effect of over 50% in size; further: potency means the concentration at half of the fitted maximal effect
# How it was run: (§2)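 Quantitative high-throughput screen of the Tox21 10K library in HEK293: cells and RealTime-Glo reagents plated together, compound added at 5 h, luminescence monitored through 40 h at 37 C.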
# [7] = A CellTox Green Cytotoxicity Assay to monitor cytotoxicity in HEK293 cells - 0 hour (AID 1224869); further: nearly all actives have a fitted effect of over 50% in size
# How it was run: (§3)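 Dead-cell fluorescence measured kinetically: asymmetric cyanine dye, HEK293, 600 cells/well, 5 h settle, 23 nL cpd/DMSO, 37 C, reads 0–40 h every 8 h.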
# [8] = qHTS RealTime-Glo MT Cell Viability Assay in HepG2 cells - 40 hour (AID 1224870); further: nearly all actives have a fitted effect of over 50% in size
# How it was run: (§4)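 Real-time viability: cells seeded at 600 per well together with NanoLuc and cell-permeant prosubstrate, compounds added after 5 h incubation. Luminescence tracked at 0, 8, 16, 24, 32 and 40 h of exposure.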
# [9] = qHTS RealTime-Glo MT Cell Viability Assay in HEK293 cells - 40 hour (AID 1224874); conditions: RealTime-Glo luminescence; max response: active compounds read low; further: nearly all actives have a fitted effect of over 50% in size; further: potency means the concentration at half of the fitted maximal effect
# How it was run: (§5)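 600 HEK293 cells per well, dispensed already mixed with RealTime-Glo MT reagents. Compound dosing came 5 h later. The same wells were read for luminescence at 0, 8, 16, 24, 32 and 40 h of exposure at 37 C.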
# [10] = A CellTox Green Cytotoxicity Assay to monitor cytotoxicity in HEK293 cells - 24 hour (AID 1224875); further: nearly all actives have a fitted effect of over 45% in size
# How it was run: as §3
# [11] = A CellTox Green Cytotoxicity Assay to monitor cytotoxicity in HepG2 cells - 16 hour (AID 1224876); further: nearly all actives have a fitted effect of over 45% in size
# How it was run: (§6)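 First, HepG2 cells (600/well) mixed with reagent were plated; second, after 5 h at 37 C they received compounds via pintool; third, fluorescence was measured at 0 h through 40 h at 8 h intervals.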
# [12] = qHTS RealTime-Glo MT Cell Viability Assay in HepG2 cells - 32 hour (AID 1224877); further: nearly all actives have a fitted effect of over 55% in size
# How it was run: as §1
# [13] = A CellTox Green Cytotoxicity Assay to monitor cytotoxicity in HepG2 cells - 24 hour (AID 1224878); further: nearly all actives have a fitted effect of over 45% in size
# How it was run: as §6
# [14] = A CellTox Green Cytotoxicity Assay to monitor cytotoxicity in HepG2 cells - 40 hour (AID 1224879); further: nearly all actives have a fitted effect of over 40% in size
# How it was run: as §6
# [15] = qHTS RealTime-Glo MT Cell Viability Assay in HEK293 cells - 0 hour (AID 1224880); further: top concentration of the series differs between compounds; nearly all actives have a fitted effect of over 45% in size
# How it was run: as §5
# [16] = A CellTox Green Cytotoxicity Assay to monitor cytotoxicity in HEK293 cells - 32 hour (AID 1224881); further: nearly all actives have a fitted effect of over 40% in size; further: potency means the concentration at half of the fitted maximal effect
# How it was run: as §3
# [17] = qHTS assay to identify small molecule agonists of the hypoxia (HIF-1) signaling pathway (AID 1224846; active means well fitted activation curve with a large enough effect in the signal ratio in the repeat runs, not every such curve was filed as active; the % refers to the signal ratio)
# How it was run: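 Agonist mode reporter screen. ME-180 cells stably expressing bla under HRE control received test compounds in DMSO for 17 hrs (37C, 5% CO2), and beta-lactamase activity was then detected with the CCF4-AM FRET substrate.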
# [18] = A CellTox Green Cytotoxicity Assay to monitor cytotoxicity in HEK293 cells - 40 hour (AID 1224871); further: nearly all actives have a fitted effect of over 45% in size; further: potency means the concentration at half of the fitted maximal effect
# How it was run: as §3
# [19] = qHTS RealTime-Glo MT Cell Viability Assay in HEK293 cells - 16 hour (AID 1224872)
# How it was run: as §2
# [20] = qHTS RealTime-Glo MT Cell Viability Assay in HepG2 cells - 8 hour (AID 1224873); further: nearly all actives have a fitted effect of over 55% in size
# How it was run: as §4
smiles,measurement,setting,value
C[C@H]1C[C@H]2[C@@H]3CCC4=CC(=O)C=C[C@]4(C)[C@@]3(Cl)[C@@H](O)C[C@]2(C)[C@@]1(O)C(=O)CO,Potency,[1],inactive
same,Potency,[2],inactive
same,Potency,[3],26.6 µM (active)
same,"activity change, positive = activation",[4],-28.8% [at 42.5 µM]
same,Potency,[5],inactive
same,Potency,[6],inactive
same,Potency,[7],inactive
same,Potency,[8],inactive
same,max response,[9],-22.6%
same,Potency,[10],inactive
same,Potency,[11],inactive
same,Potency,[12],inactive
same,Potency,[13],inactive
same,Potency,[14],inactive
same,Potency,[15],inactive
same,Potency,[16],inactive
C/C=C/C=C/CO,Potency,[1],inactive
same,Potency,[17],inactive
same,Potency,[2],inactive
same,Potency,[7],inactive
same,Potency,[8],inactive
same,Potency,[18],inactive
same,Potency,[19],inactive
same,Potency,[20],inactive
same,Potency,[10],inactive
same,Potency,[11],inactive
same,Potency,[12],inactive
same,Potency,[13],inactive
same,Potency,[14],inactive
same,Potency,[15],inactive
same,Potency,[16],inactive
Nc1cccc(S(=O)(=O)c2cccc(N)c2)c1,Potency,[1],inactive
same,Potency,[17],inactive
same,Potency,[3],inactive
same,"activity change, positive = activation",[4],0.747%
same,Potency,[5],inactive
same,Potency,[6],inactive
same,Potency,[7],inactive
same,Potency,[8],inactive
same,Potency,[18],inactive
same,Potency,[19],inactive
same,Potency,[20],inactive
same,max response,[9],-13.5%
same,Potency,[10],inactive
same,Potency,[11],inactive
same,Potency,[12],inactive
same,Potency,[13],inactive
same,Potency,[14],inactive
same,Potency,[15],inactive
same,Potency,[16],inactive
CCN(CC)CCNC(=O)c1cc(Br)c(N)cc1OC,Potency,[1],inactive
same,Potency,[2],inactive
same,Potency,[3],inactive
same,"activity change, positive = activation",[4],3.9% [at 42.5 µM]
same,Potency,[6],inactive
same,Potency,[7],inactive
same,Potency,[8],inactive
same,Potency,[18],inactive
same,Potency,[19],inactive
same,Potency,[20],inactive
same,max response,[9],10.1%
same,Potency,[10],inactive
same,Potency,[11],inactive
same,Potency,[12],inactive
same,Potency,[13],inactive
same,Potency,[14],inactive
same,Potency,[15],inactive
same,Potency,[16],inactive
C=CCOc1ccccc1OCC(O)CNC(C)C (configuration not stated),Potency,[1],inactive
same,Potency,[2],inactive
same,Potency,[3],inactive
same,"activity change, positive = activation",[4],4.2% [at 42.5 µM]
same,Potency,[6],inactive
same,Potency,[7],inactive
same,Potency,[8],inactive
same,Potency,[18],inactive
same,Potency,[19],inactive
same,Potency,[20],inactive
same,max response,[9],4.45%
same,Potency,[10],inactive
same,Potency,[12],inactive
same,Potency,[13],inactive
same,Potency,[14],inactive
same,Potency,[15],inactive
same,Potency,[16],inactive
CCCCC(CC)CN1C(=O)C2C3C=CC(C3)C2C1=O (configuration not stated),Potency,[1],inactive
same,Potency,[17],inactive
same,Potency,[3],54.5 µM (active)
same,"activity change, positive = activation",[4],-33.1%
same,Potency,[5],inactive
same,Potency,[7],inactive
same,Potency,[8],inactive
same,Potency,[18],30.9 µM (active)
same,Potency,[20],inactive
same,Potency,[11],inactive
same,Potency,[12],inactive
same,Potency,[13],inactive
same,Potency,[14],inactive
same,Potency,[15],inactive
same,Potency,[16],30.9 µM (active)
CN(C)c1ccc(C(c2ccccc2)c2ccc(N(C)C)cc2)cc1,Potency,[1],inactive
same,Potency,[2],inactive
same,Potency,[3],34.4 µM (active)
same,"activity change, positive = activation",[4],-34.5%
same,Potency,[5],inactive
same,Potency,[7],inactive
same,Potency,[8],inactive
same,Potency,[11],inactive
same,Potency,[12],inactive
same,Potency,[13],inactive
same,Potency,[14],inactive
same,Potency,[15],inactive
C#Cc1cccc(Nc2ncnc3cc(OCCOC)c(OCCOC)cc23)c1,Potency,[1],inactive
same,Potency,[17],inactive
same,Potency,[3],6.68 µM (active)
same,"activity change, positive = activation",[4],-38.1% [at 42.5 µM]
same,Potency,[5],inactive
same,Potency,[6],inactive
same,Potency,[7],inactive
same,Potency,[8],inactive
same,Potency,[18],inactive
same,Potency,[19],inactive
same,Potency,[20],inactive
same,max response,[9],-23.8%
same,Potency,[10],inactive
same,Potency,[11],inactive
same,Potency,[12],inactive
same,Potency,[13],inactive
same,Potency,[15],inactive
same,Potency,[16],inactive
C=C(C)C(=O)OCCO,Potency,[1],inactive
same,Potency,[17],inactive
same,Potency,[2],inactive
same,Potency,[6],inactive
same,Potency,[7],inactive
same,Potency,[8],inactive
same,Potency,[18],inactive
same,Potency,[19],inactive
same,Potency,[20],inactive
same,max response,[9],3.51%
same,Potency,[10],inactive
same,Potency,[12],inactive
same,Potency,[13],inactive
same,Potency,[15],inactive
same,Potency,[16],inactive
Cc1nn(C)c(Oc2ccccc2)c1/C=N/OCc1ccc(C(=O)OC(C)(C)C)cc1,Potency,[1],inactive
same,Potency,[17],inactive
same,Potency,[3],0.0049 µM (active)
same,"activity change, positive = activation",[4],-44.6%
same,Potency,[5],inactive
same,Potency,[6],4.4 nM (active)
same,Potency,[7],inactive
same,Potency,[8],inactive
same,Potency,[18],inactive
same,Potency,[20],inactive
same,Potency,[9],6.2 nM (active)
same,Potency,[10],inactive
same,Potency,[11],inactive
same,Potency,[12],inactive
same,Potency,[13],inactive
same,Potency,[14],inactive
same,Potency,[15],inactive
same,Potency,[16],inactive
CCC(CC)Nc1ccc(C)c(C)c1,Potency,[1],inactive
same,Potency,[17],inactive
same,Potency,[2],inactive
same,Potency,[6],inactive
same,Potency,[7],inactive
same,Potency,[8],inactive
same,Potency,[18],inactive
same,Potency,[19],inactive
same,Potency,[20],inactive
same,max response,[9],12.5%
same,Potency,[10],inactive
same,Potency,[11],inactive
same,Potency,[12],inactive
same,Potency,[14],inactive
same,Potency,[15],inactive
same,Potency,[16],inactive
CCn1cc(C(=O)O)c(=O)c2cnc(N3CCNCC3)nc21,Potency,[1],inactive
same,Potency,[2],inactive
same,Potency,[3],inactive
same,"activity change, positive = activation",[4],2.22% [at 42.5 µM]
same,Potency,[5],inactive
same,Potency,[6],inactive
same,Potency,[7],inactive
same,Potency,[8],inactive
same,Potency,[18],inactive
same,Potency,[19],inactive
same,Potency,[20],inactive
same,max response,[9],6.48%
same,Potency,[10],inactive
same,Potency,[12],inactive
same,Potency,[13],inactive
same,Potency,[14],inactive
same,Potency,[15],inactive
same,Potency,[16],inactive
OCCN1CCN(CCCN2c3ccccc3C=Cc3ccccc32)CC1,Potency,[1],inactive
same,Potency,[17],inactive
same,Potency,[2],inactive
same,Potency,[6],inactive
same,Potency,[7],inactive
same,Potency,[8],inactive
same,Potency,[18],inactive
same,Potency,[19],inactive
same,Potency,[20],inactive
same,Potency,[10],inactive
same,Potency,[11],inactive
same,Potency,[12],inactive
same,Potency,[13],inactive
same,Potency,[15],inactive
same,Potency,[16],inactive
